Where “and” joins values, the source holds several entries; their conditions need not be identical. Equal entries are not always repeated. Records with an inconclusive call do not appear. Where a call stands in place of a potency, no number is given. A structure can be active in one record and inactive in another. Calls of active or inactive are those of the source. Calls follow the shape of the dose curve; as a rule, active = well fitted cell-killing curve with a large enough effect in the repeat runs; inconclusive = weak or mixed curves; inactive = flat fitted curve, though single readings scatter.
Experiment: qHTS RealTime-Glo MT Cell Viability Assay in HepG2 cells - 32 hour (AID 1224877); also: nearly all actives have a fitted effect of over 55% in size
Conditions: RealTime-Glo luminescence; series mostly up to 76.8 µM
Source text: U.S. Tox21 Program National Center for Advancing Translational Sciences [NCATS] NIH Chemical Genomics Center [NCGC] U.S. Environmental Protection Agency [EPA] National Institutes of Environmental Health Sciences [NIEHS] National Toxicology Program [NTP] U.S. Food and Drug Administration [FDA] Tox21 Assay Overview: Measure of cell viability is critical in the cell-base assay. Analysis of cell viability is necessary for the characterization of cell responses to cytotoxic drugs and environmental stress. A RealTime-Glo MT Cell Viability Assay to monitor cell viability in real time of continues cell culture during 40 hours of compound treatment was used to screen Tox21 10K library compounds in HepG2 cells. The RealTime-Glo MT Cell Viability Assay is a nonlytic, homogeneous, bioluminescent method to measure cell viability in real time using a simple, plate-based method. The assay involves adding NanoLuc luciferase and a cell-permeant prosubstrate to cells in culture. Viable cells reduce the proprietary prosubstrate to generate a substrate for NanoLuc luciferase. This substrate diffuses from cells into the surrounding culture medium, where it is rapidly used by the NanoLuc Enzyme to produce a luminescent signal. The signal correlates with the number of viable cells, making the assay well suited for cytotoxicity studies.
Tox21 Assay Protocol Summary: The mixture of HepG2 cell suspension and reagents were dispensed at 600cells/6 ul/well in 1536-well tissue culture treated black solid bottom plates using a Multidrop dispenser. After the assay plates were incubated at a 37 C/5% CO2 incubator for 5 hours, 23 nL of compounds dissolved in DMSO, positive and negative controls was transferred to the assay plate by a pintool work station. The plates were incubated at 37 C for 40 hours. The luminescence intensity were measured at 0h, 8h, 16h, 24h, 32h and 40h time points using ViewLux plate reader during compound treatment.
Potency is read from the fitted curve at half-maximal effect.

Structure (SMILES) | Potency
c1cncc([C@@H]2CCCCN2)c1 | inactive
CC(O)CCl (stereo not given) | inactive
C=CCCC#N | inactive
O=C(O)C(Cl)Br (stereo not given) | inactive
CCN[C@@H](C)Cc1ccccc1 | inactive
COC(=O)c1ccccc1CS(=O)(=O)NC(=O)Nc1nc(OC)cc(OC)n1 | inactive
C=C(Cl)CCl | inactive
NNC(N)=O | inactive
ClCOCCl | inactive
CCCCOC(C)=O | inactive
CNC(=O)Oc1cc(C)c(N(C)C)c(C)c1 | inactive
CCOC(=O)COc1ccc(Cl)cc1Cl | inactive
CN(C)C1CCCCC1 | inactive
Cc1ccc(S(=O)(=O)N[C@@H](CCCCN)C(=O)CCl)cc1 | inactive
O=C1C2CC=CCC2C(=O)N1SC(Cl)(Cl)Cl (stereo not given) | inactive and 21.5 µM (active)
CC(C)(C)NC[C@H](O)c1ccc(O)cc1Cl | inactive
CN(C)CCc1c[nH]c2cccc(OP(=O)(O)O)c12 | inactive
COc1ccc(CN2CCNCC2)c(OC)c1OC | inactive
N#CC(Br)(Br)C(N)=O | inactive
C=C(C)[C@H]1CN[C@H](C(=O)O)[C@H]1CC(=O)O | inactive

Structure (SMILES) | Potency
CCN(CC)C1CCCCC1 | inactive
CC(C)[C@]12CC(=O)[C@H](C)[C@H]1C2 | inactive
CON(C)C(=O)Nc1ccc(Br)cc1 | inactive
CCN[C@H](C)Cc1cccc(C(F)(F)F)c1 | inactive
CC1=C2[C@H]3OC(=O)[C@@H](C)[C@@H]3CC[C@@]2(C)C=CC1=O | inactive
CCOC1Oc2ccc(OS(C)(=O)=O)cc2C1(C)C (stereo not given) | inactive
CC1N=C(N)OC1c1ccccc1 (stereo not given) | inactive
CN(C)C(=O)Oc1cc(OC(=O)N(C)C)cc(C(O)CNC(C)(C)C)c1 (stereo not given) | inactive
CCCOc1nn(C(=O)NS(=O)(=O)c2ccccc2C(=O)OC)c(=O)n1C | inactive
O=P(O)(O)c1ccccc1 | inactive
CC[C@H](O)C(C[C@H](C)N(C)C)(c1ccccc1)c1ccccc1 | inactive
CCN(CCO)CCO | inactive
CC(Cc1ccccc1)NCCCCl (stereo not given) | inactive
CCOC(=O)NC(C)(C)Cc1ccc(Cl)cc1 | inactive
c1ccc2c(c1)CCNC2 | inactive
N#CN | inactive
CCCC[N+](=O)[O-] | inactive
CCC1(CC)C(=O)C=CNC1=O | inactive
CCc1ccc(C2CCNCC2)cc1 | inactive
O=C1CC(=O)NC(=O)N1 | inactive

Source: PubChem BioAssay (Tox21)
